Reference: PubChem BioAssay (NCATS)
Inconclusive results are not listed. Entries that show only a call come without a potency. A number with no mark means an inactive call. The source made the active and inactive calls. The call rests on the fitted dose curve; in most records, active means well fitted cell-killing curve with a large enough effect; inconclusive means small, poorly fitted or top-dose-only effect, or effect the other way; inactive means no such curve, though single readings can be large or run the other way.

Assays:
[1] = Viability qHTS for spleen associated tyrosine kinase inhibitor (SYKi) naive MV4-11 cells (AID 1963823); settings: MV4-11 AML viability, CellTiter-Glo luminescence, 72 h; series mostly up to 45 µM; further: nearly all actives have a fitted effect of over 40% in size
How it was run: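 CellTiter-Glo luminescence, 10 min room-temperature incubation, gave viability. Cells: naive MV4-11 (500/well), treated 72 hr at 37 C, 5% CO2.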

[2] = Viability qHTS for spleen associated tyrosine kinase inhibitor (SYKi) drug resistant MV4-11 cells (AID 1963824); settings: SYKi-resistant MV4-11 viability, CellTiter-Glo, 72 h; series mostly up to 45 µM; further: nearly all actives have a fitted effect of over 35% in size
How it was run: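 CellTiter-Glo luminescence, read 10 min after reagent addition, reports viability after a 72 hr compound exposure. Cells are an MV4-11 line made resistant to SYK inhibition, seeded at 500 per well onto compound-containing plates.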
Potency means the concentration at half of the fitted maximal effect.

| SMILES | viability (% of control) [1] | viability, % of control [2] | Potency [1] | Potency [2] |
| --- | --- | --- | --- | --- |
| CC(C)CC(=O)O[C@@H]1O[C@H](CO)[C@@H](O[C@H]2O[C@H](C)[C@@H](N[C@H]3C=C(CO)[C@@H](O[C@H]4O[C@H](CO)[C@@H](O[C@H]5O[C@H](CO)[C@@H](O[C@H]6O[C@H](CO)[C@@H](O)[C@H](O)[C@H]6O)[C@H](O)[C@H]5O)[C@H](O)[C@H]4O)[C@H](O)[C@H]3O)[C@H](O)[C@H]2O)[C@H](O)[C@H]1O | 82.5% [at 9.25 µM] | 101% [at 9.25 µM] |  |  |
| CCCc1cc(C(=O)N[C@H](Cc2ccc(-c3cccc(OC(F)(F)F)c3)nc2)C(=O)N[C@@H]2CCNC2)sc1C |  |  | 6.61 µM (active) | 7.42 µM (active) |
| O=C(C[C@@H]1C(C(=O)O)=CO[C@@H](O[C@@H]2O[C@H](CO)[C@@H](O)[C@H](O)[C@H]2O)/C1=C\CO)OCCc1ccc(O)c(O)c1 |  |  | inactive | inactive |
| C[C@]1(O)CC[C@@H]2C(C(=O)O)=CO[C@@H](O[C@@H]3O[C@H](CO)[C@@H](O)[C@H](O)[C@H]3O)[C@@H]21 |  |  | inactive | inactive |
| CC(C)C(C(=O)N1CCCC1C(=O)O)N(C)C(=O)C(O)Cc1ccccc1 (stereo not given) |  |  | inactive | inactive |
| C=C(C(=O)O)[C@H]1C[C@]2(C)C(=O)CC[C@]23O[C@H]1C[C@@H]3C |  |  | inactive | inactive |
| C=C1CC[C@@H]2C(C)(C)CCC[C@@]2(C)[C@@H]1CC/C(=C/C(=O)OC)COC(C)=O |  |  | inactive | inactive |
| COc1ccc(C(=O)N(CCC(C)C)Cc2nc(C)c(C)n2Cc2ccccc2C)c(OC)c1 |  |  | 20.6 µM (active) | 20.6 µM (active) |
| O=C(O)CC1(O)C(=O)Nc2ccccc21 (stereo not given) |  |  | 9.43 µM (active) | inactive |
| [O-][n+]1cccc(-c2nc3c(Cl)cccc3cc2[C@@H](Nc2ncnc3cccnc23)C(F)(F)F)c1 |  |  | 4.17 µM (active) | 13.2 µM (active) |
| O=C(c1cn(Cc2cncn2Cc2ccc(Br)cc2)cc1-c1cccc2ccccc12)N1CCOCC1 |  |  | 0.82 µM (active) | 1.64 µM (active) |
| N#CC(=C(/N)Sc1ccccc1N)/C(C#N)=C(/N)Sc1ccccc1N |  |  | 10.3 µM (active) | 7.31 µM (active) |
| COc1cc(/C=C/C(=O)OC[C@H]2O[C@@H](OC3CC(C)=C(C(=O)O)C(C)(C)C3)[C@H](O)[C@@H](O)[C@@H]2O)cc(OC)c1O (stereo not given in full) |  |  | inactive | inactive |
| COC(=O)C1=CO[C@@H](O[C@@H]2O[C@H](CO)[C@@H](O)[C@H](O)[C@H]2O)[C@@H]2[C@@](C)(O)[C@@H](O)C[C@]12O |  |  | inactive | inactive |
| COc1ccc2c(c1)[C@@H]1C[C@]1(C(=O)N1[C@@H]3CC[C@H]1CN(C)C3)Cn1c-2c(C2CCCCC2)c2ccc(C(=O)NS(=O)(=O)N(C)C)cc21 |  |  | 11.6 µM (active) | 7.31 µM (active) |
| Oc1ccc2c(c1)OCC1(O)Cc3cc(O)c(O)cc3C21 (stereo not given) |  |  | 3.66 µM (active) | 3.66 µM (active) |
| CCC(NC(=O)CC(NC(=O)C(CO)NC(=O)C(CC)NC(=O)c1ccc[nH]1)c1ccccc1)C(=O)O (stereo not given) |  |  | inactive | inactive |
| Cc1cc(=O)oc2cc(NC(=O)[C@H](CCC(=O)O)NC(=O)[C@H](CC(C)C)NC(=O)[C@H](CC(C)C)NC(=O)OCc3ccccc3)ccc12 |  |  | inactive | inactive |
| CC(C)(C)c1cc(Br)cc([C@H](CC(=O)O)NC(=O)CNC(=O)c2cc(O)cc(NC3=NCC(O)CN3)c2)c1 (stereo not given in full) |  |  | inactive | inactive |
| O=C(Nc1ncc(SCCN2CCCC2)s1)C1(c2ccc(S(=O)(=O)C3CC3)cc2)CC1C1CCCCC1 (stereo not given) |  |  | 8.2 µM (active) | 8.2 µM (active) |
| CC(CC(C)O[C@@H]1O[C@H](CO)[C@@H](O)[C@H](O)[C@H]1O)OC(=O)/C=C/c1ccc(O)cc1 (stereo not given in full) |  |  | inactive | inactive |
| C=C[C@H]1[C@H](O[C@@H]2O[C@H](CO)[C@@H](O)[C@H](OC(=O)/C=C/c3ccc(O)c(OC)c3)[C@H]2O)OC=C2C(=O)OCC[C@]21O |  |  | inactive | inactive |
| COC(=O)[C@@H](O)[C@H]1[C@@]2(C)CC3(O)[C@@H](C(=O)[C@H]2O)[C@]24O[C@]25CC(=O)O[C@@H](c2ccoc2)[C@]5(C)CCC4[C@]13C (stereo not given in full) |  |  | inactive | inactive |
| O=C(Nc1ccc(-c2ccc(Cl)c(Cl)c2)cc1)C1=C(O)c2ccccc2S(=O)(=O)N1 |  |  | 20.6 µM (active) | 23.1 µM (active) |
| COc1ccc([C@H]2OC[C@H]3O[C@@H](O[C@H]4[C@@H]2NC[C@@H]4O)[C@H](O)[C@H]3O)cc1 |  |  | 0.64 µM (active) | 0.404 µM (active) |
